Counter-ions that a name gives are not always drawn.
How the values were obtained:
Settings in all cases: incubation time: 27 h, anaerobic, 37 °C;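 for the amine columns active = adjusted P below 0.05 in both replicates with a change the same way and a mean fold change under 0.8 or over 1.25; inactive = the rest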
[1] = tested on: Clostridium sporogenes DSM 1664; test: growth (OD595) fold change vs plate DMSO controls (fold change (ratio)); higher = more growth
In short: (§1)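 Anaerobic mGAM cultures in 96-well plates were grown for 27 h at 37 °C, and absorbance was then read at 595 nm. After blank and compound background correction with 20 µM compound solutions in water, a calibration factor of 5 gave OD. Growth is the fold change relative to the median of each plate's DMSO controls. Values are means of 2 biological replicates, with fold changes above 1.5 set to NA.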

Escherichia coli IAI1 [2] = test: as above
In short: as §1

[3] = tested on: Klebsiella aerogenes DSM 30053; test: as above
In short: as §1

[4] = tested on: Ruminococcus gnavus DSM 108212; test: as above
In short: as §1

[5] = tested on: Klebsiella aerogenes DSM 30053; test: fold change of Histamine concentration vs plate DMSO controls (fold change (ratio)); higher = more amine produced, active = hit call of the paper (significant change in both replicates, either direction)
In short: (§2)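 Anaerobic mGAM cultures of four gut bacterial strains were grown at 37 °C for 27 h in 80 µL wells, starting at OD 0.1 before 1:1 dilution. Compounds were at 20 µM final (sweeteners 50 µM). Whole cultures were extracted with cold acetonitrile/methanol containing 0.1% formic acid and centrifuged. Amines were quantified by LC–triple-quadrupole MS (dynamic MRM) against external calibration curves and drift-corrected within batch. Each value is the fold change versus plate DMSO controls, averaged over 2 biological replicates.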

[6] = tested on: Clostridium sporogenes DSM 1664; test: fold change of Tryptamine concentration vs plate DMSO controls (fold change (ratio)); higher = more amine produced, active = hit call of the paper (significant change in both replicates, either direction)
In short: as §2

[7] = tested on: Ruminococcus gnavus DSM 108212; test: as above
In short: as §2

Escherichia coli IAI1 [8] = test: fold change of Putrescine concentration vs plate DMSO controls (fold change (ratio)); higher = more amine produced, active = hit call of the paper (significant change in both replicates, either direction)
In short: as §2

[9] = tested on: Klebsiella aerogenes DSM 30053; test: as above
In short: as §2

Escherichia coli IAI1 [10] = test: fold change of Cadaverine concentration vs plate DMSO controls (fold change (ratio)); higher = more amine produced, active = hit call of the paper (significant change in both replicates, either direction)
In short: as §2

[11] = tested on: Klebsiella aerogenes DSM 30053; test: as above
In short: as §2

[12] = tested on: Ruminococcus gnavus DSM 108212; test: fold change of 2-Phenylethylamine concentration vs plate DMSO controls (fold change (ratio)); higher = more amine produced, active = hit call of the paper (significant change in both replicates, either direction)
In short: as §2

Row | Compound | growth [1] | growth (Escherichia coli IAI1 [2]) | growth [3] | growth [4] | fold change of Histamine concentration [5] | fold change of Tryptamine concentration [6] | fold change of Tryptamine concentration [7] | fold change of Putrescine concentration (Escherichia coli IAI1 [8]) | fold change of Putrescine concentration [9] | fold change of Cadaverine concentration (Escherichia coli IAI1 [10]) | fold change of Cadaverine concentration [11] | fold change of 2-Phenylethylamine concentration [12]
1 | Clc1ccc(C(Cn2ccnc2)OCc2ccsc2Cl)c(Cl)c1 (stereo not given) [Tioconazole] (20 µM) | 1.21 | 0.866 | 0.838 | 0.0103 | 1.05 (inactive) | 0.957 (inactive) | 0.26 (active) | 1.01 (inactive) | 1.01 (inactive) | 0.982 (inactive) | 0.997 (inactive) | 0.275 (active)
2 | Nc1nc(=O)n([C@@H]2CS[C@H](CO)O2)cc1F [(-) Emtricitabine] (20 µM) | 1.11 | 0.995 | 0.981 | 1.12 | 1.01 (inactive) | 1.03 (inactive) | 1.03 (inactive) | 1.01 (inactive) | 0.985 (inactive) | 0.996 (inactive) | 0.991 (inactive) | 1.06 (inactive)
3 | CN1CCN(CC(=O)N2c3ccccc3C(=O)Nc3cccnc32)CC1 [Pirenzepine dihydrochloride] (20 µM) | 1.06 | 1.02 | 0.992 | 1.03 | 1.1 (inactive) | 1.02 (inactive) | 0.993 (inactive) | 1.01 (inactive) | 1.08 (inactive) | 0.99 (inactive) | 1.04 (inactive) | 0.916 (inactive)
4 | CN(C)C(=O)COC(=O)Cc1ccc(OC(=O)c2ccc(NC(=N)N)cc2)cc1 [Camostat mesylate] (20 µM) | 1.07 | 1.01 | 1.04 | 0.958 | 0.897 (inactive) | 1.01 (inactive) | 0.982 (inactive) | 1.02 (inactive) | 1.02 (inactive) | 1.02 (inactive) | 1.02 (inactive) | 0.999 (inactive)
5 | CC(=O)O[C@H]1C(=O)[C@@]2(C)[C@H]([C@H](OC(=O)c3ccccc3)[C@]3(O)C[C@H](OC(=O)[C@H](O)[C@@H](NC(=O)c4ccccc4)c4ccccc4)C(C)=C1C3(C)C)[C@]1(OC(C)=O)CO[C@@H]1C[C@@H]2O [Paclitaxel] (20 µM) | 1.04 | 1.03 | 1.05 | 0.944 | 0.885 (inactive) | 0.975 (inactive) | 1.08 (inactive) | 1.04 (inactive) | 0.969 (inactive) | 1.03 (inactive) | 1.03 (inactive) | 1.07 (inactive)
6 | NCCCCCC(=O)O [Aminocaproic acid] (20 µM) | 0.927 | 1.04 | 1.04 | 1.06 | 0.969 (inactive) | 1.08 (inactive) | 1.04 (inactive) | 1.11 (inactive) | 0.996 (inactive) | 0.983 (inactive) | 1.02 (inactive) | 1.09 (inactive)
7 | Clc1ccc(COC(Cn2ccnc2)c2ccc(Cl)cc2Cl)cc1 (stereo not given) [Econazole nitrate] (20 µM) | 1.35 | 1.01 | 1.08 | 0.481 | 0.83 (inactive) | 0.815 (inactive) | 0.357 (active) | 1.01 (inactive) | 0.963 (inactive) | 1.02 (inactive) | 1.01 (inactive) | 0.404 (active)
8 | COc1cc(C(=O)NS(=O)(=O)c2ccccc2C)ccc1Cc1cn(C)c2ccc(NC(=O)OC3CCCC3)cc12 [Zafirlukast] (20 µM) | 0.542 | 0.946 | 0.99 | 0.355 | 1.05 (inactive) | 0.371 (active) | 0.582 (active) | 0.977 (inactive) | 1.02 (inactive) | 1.02 (inactive) | 1.01 (inactive) | 0.814 (inactive)
9 | CN(C)CCCSC(=N)N [Dimaprit dihydrochloride] (20 µM) | 1.04 | 1.04 | 1.02 | 1.03 | 0.939 (inactive) | 0.955 (inactive) | 1.07 (inactive) | 1 (inactive) | 0.996 (inactive) | 0.998 (inactive) | 0.993 (inactive) | 1.07 (inactive)
10 | CC(=O)OCC(=O)[C@@]1(OC(C)=O)[C@@H](C)C[C@H]2[C@@H]3C[C@H](F)C4=CC(=O)C=C[C@]4(C)[C@@]3(F)[C@@H](O)C[C@@]21C [Diflorasone Diacetate] (20 µM) | 1.05 | 0.996 | 0.978 | 0.993 | 1.03 (inactive) | 1.03 (inactive) | 1.01 (inactive) | 0.969 (inactive) | 1.01 (inactive) | 1.02 (inactive) | 0.989 (inactive) | 0.978 (inactive)
11 | CCCCC(CC)CN1C(=O)[C@@H]2[C@H](C1=O)[C@@H]1C=C[C@H]2C1 (mixture of isomers) (20 µM) | 1.03 | 1.02 | 1.06 | 1.02 | 0.925 (inactive) | 0.978 (inactive) | 1.05 (inactive) | 0.993 (inactive) | 0.987 (inactive) | 1.02 (inactive) | 1 (inactive) | 1.06 (inactive)
12 | COc1ccc(C(=O)NCc2cccnc2)cc1C(=O)NCc1cccnc1 [Picotamide monohydrate] (20 µM) | 0.983 | 0.972 | 0.998 | 0.842 | 1.07 (inactive) | 1.06 (inactive) | 0.926 (inactive) | 0.989 (inactive) | 1.05 (inactive) | 0.962 (inactive) | 1.02 (inactive) | 0.866 (inactive)
13 | CCCCOC(=O)c1ccc(O)cc1 [Butylparaben] (20 µM) | 1.09 | 0.963 | 0.965 | 1.01 | 1.01 (inactive) | 0.984 (inactive) | 0.964 (inactive) | 0.939 (inactive) | 0.968 (inactive) | 1.04 (inactive) | 0.984 (inactive) | 0.953 (inactive)
14 | CCN(CC)CCNC(=O)c1cc(Br)c(N)cc1OC [Bromopride] (20 µM) | 0.874 | 1.03 | 1.05 | 1.12 | 1.01 (inactive) | 1 (inactive) | 1 (inactive) | 1.02 (inactive) | 0.998 (inactive) | 0.967 (inactive) | 1.01 (inactive) | 1.02 (inactive)
15 | Cc1ncc([N+](=O)[O-])n1CC(C)O (stereo not given) [Secnidazole] (20 µM) | 0 | 1.07 | 1.02 | 0.0442 | 0.824 (inactive) | 0.0346 (active) | 0.041 (active) | 0.978 (inactive) | 1.03 (inactive) | 0.987 (inactive) | 1.02 (inactive) | 0.0431 (active)
16 | c1cnc(N2CCN(Cc3ccc4c(c3)OCO4)CC2)nc1 [Piribedil] (20 µM) | 0.986 | 1 | 1.07 | 0.998 | 0.934 (inactive) | 1.18 (inactive) | 1.02 (inactive) | 1.03 (inactive) | 0.971 (inactive) | 0.962 (inactive) | 0.996 (inactive) | 0.991 (inactive)
17 | Cc1cc(=O)oc2cc(O)ccc12 [Hymecromone] (20 µM) | 1.23 | 1.04 | 0.98 | 1.02 | 1.04 (inactive) | 1.06 (inactive) | 0.953 (inactive) | 1 (inactive) | 1.01 (inactive) | 0.999 (inactive) | 0.994 (inactive) | 0.95 (inactive)
18 | CC(=O)Nc1nnc(S(N)(=O)=O)s1 [Acetazolamide] (20 µM) | 1.04 | 0.95 | 1.04 | 0.746 | 1.04 (inactive) | 0.973 (inactive) | 1.02 (inactive) | 0.965 (inactive) | 1.06 (inactive) | 0.971 (inactive) | 1.11 (inactive) | 1.09 (inactive)
19 | CCCC(=O)Nc1ncnc2c1ncn2[C@@H]1O[C@@H]2COP(=O)(O)O[C@H]2[C@H]1OC(=O)CCC [Bucladesine sodium salt] (20 µM) | 0.934 | 1.16 | 1.04 | 0.964 | 0.931 (inactive) | 0.976 (inactive) | 0.984 (inactive) | 1.06 (inactive) | 0.983 (inactive) | 1 (inactive) | 1.01 (inactive) | 0.975 (inactive)
20 | COc1c(N2CCNC(C)C2)c(F)cc2c(=O)c(C(=O)O)cn(C3CC3)c12 (stereo not given) [Gatifloxacin] (20 µM) | 0.0115 | 0.0496 | 0.235 | 0.0125 | 0.285 (active) | 0.0452 (active) | 0.226 (active) | 0.888 (inactive) | 1.02 (inactive) | 0.264 (active) | 0.97 (inactive) | 0.226 (active)
21 | CC(=O)N[C@H]1[C@H]([C@H](O)[C@H](O)CO)OC(C(=O)O)=C[C@@H]1NC(=N)N [Zanamivir] (20 µM) | 0.953 | 1.02 | 0.977 | 0.992 | 1.01 (inactive) | 1 (inactive) | 1.06 (inactive) | 0.946 (inactive) | 0.962 (inactive) | 0.886 (inactive) | 0.991 (inactive) | 1.09 (inactive)
22 | CCOc1ccc2nc3cc(N)ccc3c(N)c2c1 [Ethacridine lactate] (20 µM) | 0.937 | 0.981 | 0.974 | 0.954 | 0.985 (inactive) | 1.07 (inactive) | 0.856 (inactive) | 1.14 (inactive) | 1.01 (inactive) | 1.12 (inactive) | 0.993 (inactive) | 0.837 (inactive)
23 | CC(=O)O[C@]1(C(C)=O)CC[C@H]2[C@@H]3C=C(C)C4=CC(=O)CC[C@]4(C)[C@H]3CC[C@@]21C [Megestrol acetate] (20 µM) | 1.03 | 1.1 | 0.998 | 1.07 | 0.981 (inactive) | 1.05 (inactive) | 1.04 (inactive) | 1.2 (inactive) | 0.971 (inactive) | 0.982 (inactive) | 1.01 (inactive) | 1.04 (inactive)
24 | CS(=O)(=O)c1ccc([C@@H](O)[C@@H](CO)NC(=O)C(Cl)Cl)cc1 [Thiamphenicol] (20 µM) | 0.937 | 0.551 | 0.468 | 0.18 | 0.0658 (active) | 0.738 (active) | 0.141 (active) | 0.321 (active) | 0.426 (active) | 1.17 (inactive) | 0.957 (inactive) | 0.145 (active)
25 | CCN[C@@H]1C[C@H](N)[C@@H](O[C@H]2OC(CN)=CC[C@H]2N)[C@H](O)[C@H]1O[C@H]1OC[C@](C)(O)[C@H](NC)[C@H]1O [Netilmicin sulfate] (20 µM) | 0.949 | 0.93 | 0.898 | 0.912 | 0.845 (inactive) | 1.02 (inactive) | 0.901 (inactive) | 0.947 (inactive) | 0.995 (inactive) | 0.982 (inactive) | 0.993 (inactive) | 0.948 (inactive)

From the supplement of paper PMC12494721
